The sample as a whole holds a higher share of hits than the screen did.
AmpC detergent: qHTS Inhibitors of AmpC Beta-Lactamase (assay with detergent). P00811. AmpC hydrolysis of nitrocefin, absorbance 480 nm, 0.01% Triton. Potency, µM (series often up to 114 µM), for inactives: at the top dose activity change, negative = inhibition, most hits filed as inhibitors. hit rate 0.041% among 370,000;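 also: potency is read from the fitted curve at half-maximal effect; 0% = no-compound wells and -100% = no-enzyme wells; nearly all actives have a fitted effect of over 25% in size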
Target sequence (P00811 whole entry, looked up): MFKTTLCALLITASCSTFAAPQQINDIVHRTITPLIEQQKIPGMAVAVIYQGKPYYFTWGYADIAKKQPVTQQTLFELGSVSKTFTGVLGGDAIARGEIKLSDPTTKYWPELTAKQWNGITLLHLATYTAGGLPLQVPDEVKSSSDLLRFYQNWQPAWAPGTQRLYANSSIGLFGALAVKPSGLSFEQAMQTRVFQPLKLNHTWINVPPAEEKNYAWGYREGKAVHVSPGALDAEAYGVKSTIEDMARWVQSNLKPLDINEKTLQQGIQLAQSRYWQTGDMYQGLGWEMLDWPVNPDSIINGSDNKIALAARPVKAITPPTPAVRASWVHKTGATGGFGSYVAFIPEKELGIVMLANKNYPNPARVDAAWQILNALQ
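AmpC (5.3 nM in the dispensed reagent) in 20 mM phosphate pH 7.0 with 0.01% (detergent screen) or 0.0001% Triton X-100 was preincubated with compounds for 15 min at room temperature. Nitrocefin was then added from an 800 uM solution, and hydrolysis was followed at 480 nm.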
CHX counter: Cycloheximide Counterscreen for Small Molecule Inhibitors of Shiga Toxin; AID 2314, 2010; cell reporter, cycloheximide protein synthesis inhibition counterscreen; hit rate 12% among 300,000; max response, %; in the data active = max response mostly above about 13%, no sharp cut-off; inactive = mostly below about 14%; also: read at 38.3 µM for the half of the compounds with a filed dose; 0% is about no effect
AMA1-RON2 inh: qHTS for Inhibitors of AMA1-RON; Towards Development of Antimalarial Drug Lead: Primary Screen; Plasmodium falciparum AMA1 (3D7) - RON2 peptide interaction; AlphaScreen AMA1-biotinylated RON2 peptide binding; Potency, µM (top dose mostly 58.2 µM), for inactives: at the top dose activity change, negative = inhibition, most hits filed as inhibitors; hit rate 0.2% among 360,000; AID 720542, 2013;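 also: potency is read from the fitted curve at half-maximal effect; 0% = vehicle wells and -100% = peptide control; nearly all actives have a fitted effect of over 45% in size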
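AMA1 (3D7) with his tag at 25 nM final met compounds first, then biotinylated RON2 peptide at 25 nM; detection used donor plus acceptor beads, 10 µg/mL apiece, read by AlphaScreen after 30 min at room temperature.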
Shiga inhibitor: A qHTS for Small Molecule Inhibitors of Shiga Toxin; Vero cells, Shiga toxin protein synthesis inhibition reporter; inhibition, % at 38.7 µM; hit rate 9.2% among 290,000; in the data active = inhibition mostly above about 28%, no sharp cut-off; inactive = mostly below about 43%; also: 0% is about no effect
AmpC no deterg: qHTS Inhibitors of AmpC Beta-Lactamase (assay without detergent); P00811; AmpC nitrocefin hydrolysis, absorbance 480 nm, 0.0001% Triton; Potency, µM (doses to about 57.1 µM), for the others: at the highest dose activity change, negative = inhibition, hits mostly inhibitors; hit rate 0.52% among 330,000; AID 485341, 2010;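 also: potency is read from the fitted curve at half-maximal effect; plate controls were no compound for no effect and no enzyme for full effect; nearly all actives have a fitted effect of over 20% in size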
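AmpC (5.3 nM in the dispensed reagent) in 20 mM phosphate pH 7.0 with 0.01% (detergent screen) or 0.0001% Triton X-100 was preincubated with compounds for 15 min at room temperature. Nitrocefin was then added from an 800 uM solution, and hydrolysis was followed at 480 nm.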
SARS PLP yeast: qHTS of Yeast-based Assay for SARS-CoV PLP | S. cerevisiae expressing SARS-CoV PLpro, growth rescue | Potency, µM (series often up to 32.9 µM), for the others: at the highest dose activity, positive = growth rescue, actives largely listed as activators | hit rate 0.19% among 330,000 | AID 485353, 2010; calls by dose curve; also: potency is read from the fitted curve at half-maximal effect; 0% is about no effect; nearly all actives have a fitted effect of over 55% in size
An asterisk follows results filed as active; ? = inconclusive; . = no result shown; + = active, no number; [ ] = remark or other dose. Unless noted, calls follow the shape of the dose curve; as a rule, active = well fitted curve in the direction sought with a large enough effect; inconclusive = small, poorly fitted or top-dose-only effect, or another doubt; inactive = no such curve, though single readings can be large; an effect the other way counts as inactive or inconclusive.

SMILES	AmpC detergent	CHX counter	AMA1-RON2 inh	Shiga inhibitor	AmpC no deterg	SARS PLP yeast
Cc1cc(C)c2oc(-c3ccc(C)c(NC(=S)NC(=O)/C=C/c4ccco4)c3)nc2c1	3.6%	29.2*	0.5%	44.2*	-27.2%	?
CCC(=O)Nc1nc(-c2ccc3c(c2)OCCO3)cs1	?	30.8*	0.0%	+	39.8µM*	-17.0%
Cc1c(O)c2ccccc2oc1=O	-7.2%	-2.6	0.7%	-12.7	-8.9%	-0.7%
COc1ccc2cc(C3CC(c4ccco4)=NN3C(=O)CCC(=O)O)c(Cl)nc2c1 (centres undefined)	?	-0.6	0.3%	9.9	-28.5%	16.1%
Cc1ccccc1-c1cc(-c2ccccc2O)n[nH]1	-8.3%	30.5*	77.7%	74.9*	-16.0%	-8.6%
O=C(C[n+]1ccccc1)Nc1ccccc1Br	2.9%	24.2*	-14.8%	52.6*	-17.3%	0.0%
CC1CCN(c2oc(-c3ccc(F)cc3)nc2C#N)CC1	0.2%	40.5*	?	62.4*	-3.7%	-2.6%
O=C(Nc1ccccc1N1CCCCC1)c1cccc(OC(F)F)c1	0.5%	-1.1	-8.0%	-3.9	-28.7%	-7.3%
COc1ccc(NC(=S)Nc2cc(-c3ccccc3)[nH]n2)cc1Cl	-3.5%	20.0*	56.0%	8.5	?	-16.0%
CN(C)c1ccc(CNc2ncc(Br)cc2Br)cc1	-2.6%	33.6*	?	66.0*	-30.9%	-13.1%
Cc1ccc(NC(=O)c2ccccc2[N+](=O)[O-])nc1	-13.3%	8.4	-6.6%	7.8	2.3%	?
CCOc1ccc(-c2cn3ccccc3n2)cc1[N+](=O)[O-]	-11.2%	37.6*	-11.3%	66.8*	-3.4%	-11.5%
COC(=O)Cc1ccc(NC(=S)Nc2cccc(C)n2)cc1	-3.7%	15.8*	23.7%	39.5	-35.7%	0.3%
CCOC(=O)c1ccc(NC(=O)c2c(NC(=O)CCC(=O)O)sc3c2CCCCC3)cc1	1.0%	17.0*	-4.9%	22.9	-34.8%	0.4%
CC(Sc1cccc[n+]1[O-])C(=O)Nc1cccc([N+](=O)[O-])c1 (centres undefined)	?	16.3*	48.1%	19.4	-17.8%	1.4%
CN1CCN(/C(=N\O)c2nonc2N)CC1	10.8%	16.7	-3.0%	22.3	-0.5%	3.4%
COc1ccc(/C=C/C(=O)C2(O)CCCCC2)cc1	-1.7%	19.3*	8.9%	47.3*	-3.7%	-0.6%
O=C(/C=C/c1ccco1)Nc1cccc(NC(=O)/C=C/c2ccco2)n1	0.1%	33.2*	23.7%	102.5*	-50.3%	-1.1%
COc1ccc(C)cc1NC(=O)C(Sc1nnc(-c2cccs2)o1)c1ccccc1 (centres undefined)	-1.1%	11.0	45.1%[11.6 µM]	-2.1	-27.0%	15.5%
Cc1ccc(NCc2ccncc2)c(Br)c1	-11.0%	11.6	?	32.7*	1.2%	-1.3%
CN(C)Cc1c(C(=O)N/N=C/C=C/c2ccccc2)nnn1-c1nonc1N	7.6%	28.6*	24.5%	-1.3	2.4%	22.4%
O=C(N/N=C/c1ccncc1)c1ccccn1	5.9%	34.5*	37.4%	72.2*	-17.7%	-0.9%
CCOc1ccc(Nc2nc3ccccc3n3cnnc23)cc1	3.5%	4.5	16.3%	14.0	63.3%	-0.7%
COc1ccccc1C(=O)C1CCCN(C(=O)C2CCCC2)C1 (centres undefined)	-0.5%	9.0	6.7%	30.4	11.7%	0.1%
N#Cc1cnn2c(-c3cccc([N+](=O)[O-])c3)ccnc12	-15.6%	.	-2.0%	.	-19.0%	0.6%
SMILES	AmpC detergent	CHX counter	AMA1-RON2 inh	Shiga inhibitor	AmpC no deterg	SARS PLP yeast
Cc1ccc(CNC(=O)c2csc3c2CCCCC3)cc1	-3.9%	-0.9	5.7%	11.8	-21.4%	1.9%
CCN(c1ccc(OC)cc1)S(=O)(=O)c1nnc(NC(=O)COc2ccccc2)s1	4.7%	-5.1	-3.4%	-9.2	-29.9%	?
COc1ccc(NC(=S)Nc2cc(C)[nH]n2)cc1Cl	-4.2%	45.0*	51.6%	89.9*	-46.3%	1.4%
C/C(Cc1ccccc1)=N\NC(=O)c1ccc(F)cc1	-5.6%	26.4*	100.2%	44.0	-22.5%	-3.6%
O=C(Nc1ccccc1)Nc1nnc(-c2ccccc2)s1	-8.9%	19.2	16.7%	9.2	-26.3%	0.3%
CCN1C/C(=C/c2ccc(N3CCOCC3)cc2)C(=O)/C(=C/c2ccc(N3CCOCC3)cc2)C1	3.0%	25.6*	-29.3%	35.6*	214.6%	4.0%
CCCc1cc(=O)n2[nH]c(C)c(-c3ccccc3)c2n1	?	-8.3	-2.7%	-21.5	-22.0%	4.6%
Cc1ccc(Cl)cc1N1CCN(C(=O)c2cnn(C(C)(C)C)c2C2CCN(C(=O)OC(C)(C)C)CC2)CC1	13.4%	.	.	.	.	.
C=CCOc1ccc(C2NC(=S)NC3=C2CCc2ccccc23)cc1 (centres undefined)	-13.9%	25.3*	32.9%	19.8	?	0.2%
O=C(Nc1ccc2c(c1)CCC2)c1cccc(OC(F)F)c1	.	.	-0.4%	.	.	.
O=c1cc(O)sc2ccccc12	4.4%	2.9	-4.7%	10.3	-19.8%	-2.5%
CCC(C)c1ccccc1OCCCN(C)Cc1ccccc1 (centres undefined)	?	-2.0	-23.0%	.	24.1%	-8.0%
O=C(COC(=O)CCSc1ccc(Cl)cc1)NCc1ccccc1Cl	-5.6%	-1.2	-19.8%	12.3	-14.9%	9.1%
CCc1ccc2oc(C(=O)N3CCN(C)CC3)cc(=O)c2c1	-5.7%	-2.1	8.9%	-11.6	-7.5%	-2.4%
COc1ccccc1CCNC(=O)C1CCN(c2nnc(C)c3c(C)n(-c4ccc(C)cc4)nc23)CC1	-3.8%	3.3	3.7%	-10.1	111.4%	1.1%
Cc1ccc(-c2cc(C(=O)NCc3ccccn3)no2)cc1	?	45.0*	8.4%	84.6*	11.0%	-10.9%
O=C(O)C1C2C=CC(C2)C1C(=O)NCCCc1ccccc1 (centres undefined)	?	-1.4	7.7%	13.0	1.3%	-5.7%
COc1ccc(CSc2nnc(-c3ccncc3)n2C)cc1F	-3.3%	17.2	-0.3%	69.7*	37.2%	2.4%
CC1(c2ccccc2)CC(C)(C)n2c(O)c(C3=NC(=S)NC3=O)c3cccc1c32 (centres undefined)	2.8%	-4.2	-14.1%	-4.9	-36.0%	-0.5%
O=C(CSc1nnc([C@@H]2CCCN2)o1)c1ccc(Cl)cc1	-11.5%	21.9*	26.5%	102.4*	-4.3%	-0.6%
COc1ccc(-c2csc(NC(=O)[C@H](C)N3C(=O)C4CC=CCC4C3=O)n2)cc1OC (some centres undefined)	.	.	1.3%[11.6 µM]	.	-1.7%	0.2%
Cc1nnc(SCC(=O)Nc2nccs2)s1	?	-1.9	-14.6%	1.3	-6.2%	12.9%
CC(/C=N/NC(=O)c1sc(N)nc1C)=C\c1ccccc1	-3.3%	43.8*	0.2%	56.4*	-31.1%	9.1%
COC(=O)CSc1nnc(SCc2ccc(OC)cc2)s1	0.2%	-3.0	27.1%	18.5	-16.3%	-4.7%
